PubChem BioAssay (EPA / NIEHS)
A structure can be active in one record and inactive in another. Activity calls are given as the source filed them. Rule for the calls: active = hit-call score of the fitted dose curve at least 0.9, where 1 is the maximum; inactive = score below 0.9.

Experiments:
[1] = read-out: Monokine induced gamma interferon (MIG), CXCL9 (gene 4283); assay: BSK_BE3C_MIG: BioMAP Diversity Plus: BE3C Assay for Monokine induced gamma interferon (MIG) Biomarker Activity (AID 2283035); details: primary human bronchial epithelial cells; actives raise or lower the signal
Procedure, shortened: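 hu bronchial epithelial 1° cells, 24 h cpd; MIG by ELISA; bidirectional fit, DMSO = baseline.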

[2] = read-out: Transforming growth factor beta 1 (TGFb1), TGFB1 (gene 7040); assay: BSK_BE3C_TGFb1: BioMAP Diversity Plus: BE3C Assay for Transforming growth factor beta 1 (TGFb1) Biomarker Activity (AID 2283036); details: primary human bronchial epithelial cells; actives raise or lower the signal
Procedure, shortened: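 ELISA readout of TGF-b1 from human lung bronchial epithelial primary cells, taken 24 h post-treatment. Gain or loss of signal fitted relative to DMSO baseline, with parallel SRB staining for overt cytotoxicity.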

[3] = read-out: Plasminogen activator inhibitor-1 (PAI1), SERPINE1 (gene 5054); assay: BSK_BE3C_PAI1: BioMAP Diversity Plus: BE3C Assay for Plasminogen activator inhibitor-1 (PAI1) Biomarker Activity (AID 2283037); details: primary human bronchial epithelial cells; actives raise or lower the signal
Procedure, shortened: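 PAI-1 was measured by ELISA in human primary bronchial epithelial cultures 24 h after chemical dosing, with cytotoxicity checked by SRB total-protein staining in parallel cultures. Activity was fitted in both directions relative to DMSO.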

[4] = read-out: urokinase plasminogen activator (uPA), PLAU (gene 5328); assay: BSK_BE3C_uPA: BioMAP Diversity Plus: BE3C Assay for urokinase plasminogen activator (uPA) Biomarker Activity (AID 2283038); details: primary human bronchial epithelial cells; actives raise or lower the signal
Procedure, shortened: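 Bronchial epithelial cells (human, primary); chemical 24 h; uPA by ELISA; bidirectional fit vs DMSO. SRB (0.1%, after 10% TCA fixation, 560 nm) in parallel cultures for cytotoxicity.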

[5] = read-out: Urokinase-type plasminogen activator receptor (uPAR), PLAUR (gene 5329); assay: BSK_BE3C_uPAR: BioMAP Diversity Plus: BE3C Assay for Urokinase-type plasminogen activator receptor (uPAR) Biomarker Activity (AID 2283039); details: primary human bronchial epithelial cells; actives raise or lower the signal
Procedure, shortened: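 uPAR levels were measured by ELISA after 24 h compound treatment of primary human bronchial epithelial cells, fitted in both directions relative to DMSO. Parallel SRB staining served as the cytotoxicity read-out.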

[6] = read-out: Interleukin-6 (IL6), IL6 (gene 3569); assay: BSK_CASM3C_IL6: BioMAP Diversity Plus: CASM3C Assay for Interleukin-6 (IL6) Biomarker Activity for (AID 2283040); details: primary human coronary artery smooth muscle cells; actives raise or lower the signal
[7] = read-out: Tissue plasminogen activator (tPA), PLAT (gene 5327); assay: BSK_BE3C_tPA: BioMAP Diversity Plus: BE3C Assay for Tissue plasminogen activator (tPA) Biomarker Activity (AID 2283041); details: primary human bronchial epithelial cells; actives raise or lower the signal
Procedure, shortened: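 tPA measured by ELISA 24 h after dosing human primary bronchial epithelial cells (BE3C system). Changes in either direction were fitted against DMSO. Parallel cultures were stained with SRB to flag overt cytotoxicity.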

[8] = read-out: Interleukin-8 (IL8), CXCL8 (gene 3576); assay: BSK_CASM3C_IL8: BioMAP Diversity Plus: CASM3C Assay for Interleukin-8 (IL8) Biomarker Activity (AID 2283042); details: primary human coronary artery smooth muscle cells; actives raise or lower the signal;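 note: IL-8 protein level quantified by ELISA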
[9] = read-out: Human Leukocyte Antigen - DR isotype (HLADR), HLA-DRA (gene 3122); assay: BSK_CASM3C_HLADR: BioMAP Diversity Plus: CASM3C Assay for Human Leukocyte Antigen - DR isotype (HLADR) Biomarker Activity (AID 2283043); details: primary human coronary artery smooth muscle cells; actives raise or lower the signal;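 note: cell-surface HLA-DR protein level quantified by ELISA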
[10] = read-out: Macrophage colony-stimulating factor (MCSF), CSF1 (gene 1435); assay: BSK_CASM3C_MCSF: BioMAP Diversity Plus: CASM3C Assay for Macrophage colony-stimulating factor (MCSF) Biomarker Activity (AID 2283044); details: primary human coronary artery smooth muscle cells; actives raise or lower the signal;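 note: M-CSF protein amount quantified by ELISA after 24 h exposure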
[11] = read-out: Low-density lipoprotein receptor (LDLR), LDLR (gene 3949); assay: BSK_CASM3C_LDLR: BioMAP Diversity Plus: CASM3C Assay for Low-density lipoprotein receptor (LDLR) Biomarker Activity (AID 2283045); details: primary human coronary artery smooth muscle cells; actives raise or lower the signal;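 note: LDLR protein level on the cell surface quantified by ELISA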
[12] = read-out: Monocyte Chemoattractant Protein-1 (MCP1), CCL2 (gene 6347); assay: BSK_CASM3C_MCP1: BioMAP Diversity Plus: CASM3C Assay for Monocyte Chemoattractant Protein-1 (MCP1) Biomarker Activity (AID 2283046); details: primary human coronary artery smooth muscle cells; actives raise or lower the signal;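 note: MCP-1 level quantified by ELISA 24 h after dosing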
[13] = BSK_CASM3C_Proliferation: Cell Proliferation Assessment in the BioMAP Diversity Plus: CASM3C Assay (AID 2283047); details: primary human coronary artery smooth muscle cells;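 note: sulforhodamine B total protein stain as relative cell number at 560 nm; sub-confluent cells exposed 48 h before staining; fitted both ways against DMSO so gain or loss of cell number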
[14] = read-out: Monokine induced gamma interferon (MIG), CXCL9 (gene 4283); assay: BSK_CASM3C_MIG: BioMAP Diversity Plus: CASM3C Assay for Monokine induced gamma interferon (MIG) Biomarker Activity (AID 2283048); details: primary human coronary artery smooth muscle cells; actives raise or lower the signal;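 note: MIG protein level measured by ELISA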
[15] = read-out: serum amyloid A (SAA), SAA1 (gene 6288); assay: BSK_CASM3C_SAA: BioMAP Diversity Plus: CASM3C Assay for serum amyloid A (SAA) Biomarker Activity (AID 2283049); details: primary human coronary artery smooth muscle cells; actives raise or lower the signal;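 note: SAA protein level quantified by ELISA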
[16] = BSK_CASM3C_SRB: Viability Assessment in the BioMAP Diversity Plus: CASM3C Assay (AID 2283050); details: primary human coronary artery smooth muscle cells
[17] = read-out: Thrombomodulin, THBD (gene 7056); assay: BSK_CASM3C_Thrombomodulin: BioMAP Diversity Plus: CASM3C Assay for Thrombomodulin Biomarker Activity (AID 2283051); details: primary human coronary artery smooth muscle cells; actives raise or lower the signal;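 note: thrombomodulin protein level measured by ELISA 24 h after dosing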
[18] = read-out: Tissue Factor, F3 (gene 2152); assay: BSK_CASM3C_TissueFactor: BioMAP Diversity Plus: CASM3C Assay for Tissue Factor Biomarker Activity (AID 2283052); details: primary human coronary artery smooth muscle cells; actives raise or lower the signal;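 note: cell surface tissue factor protein level read by ELISA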
[19] = read-out: Interferon-gamma inducible Protein 10 (IP10), CXCL10 (gene 3627); assay: BSK_hDFCGF_IP10: BioMAP Diversity Plus: hDFCGF Assay for Interferon-gamma inducible Protein 10 (IP10) Biomarker Activity (AID 2283053); details: primary human foreskin fibroblasts; actives raise or lower the signal
Procedure, shortened: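 ELISA quantification of IP-10 after a 24 h chemical exposure of human dermal foreskin fibroblast primary cultures. Both increases and decreases versus DMSO fitted.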

[20] = read-out: Urokinase-type plasminogen activator receptor (uPAR), PLAUR (gene 5329); assay: BSK_CASM3C_uPAR: BioMAP Diversity Plus: CASM3C Assay for Urokinase-type plasminogen activator receptor (uPAR) Biomarker Activity (AID 2283054); details: primary human coronary artery smooth muscle cells; actives raise or lower the signal;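 note: cell-surface uPAR protein level quantified by ELISA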

Measured: AC50

COP(=S)(OC)Oc1ccc(Sc2ccc(OP(=S)(OC)OC)cc2)cc1
active: [7] 10 µM | [17] 12.6 µM
inactive: all other assays above

CCOP(=S)(OCC)Oc1nc(Cl)c(Cl)cc1Cl
active: [17] 26.9 µM | [19] 20 µM
inactive: all other assays above

CCC(=O)C(CC(C)N(C)C)(c1ccccc1)c1ccccc1 (centres undefined)
inactive: all assays above

Cn1sc(Cl)cc1=O
active: [6] 20 µM | [13] 6.81 µM | [19] 28.2 µM
inactive: all other assays above

C=C(C)C(=O)[O][Sn]([CH2]CCC)([CH2]CCC)[CH2]CCC
active: [1] 0.147 µM | [2] 0.146 µM | [3] 0.146 µM | [4] 0.215 µM | [5] 0.146 µM | [6] 0.148 µM | [7] 0.148 µM | [8] 0.359 µM | [9] 0.148 µM | [10] 0.326 µM | [11] 0.148 µM | [12] 0.292 µM | [13] 0.148 µM | [14] 1.03 µM | [15] 0.366 µM | [16] 0.148 µM | [17] 1.54 µM | [18] 1.15 µM | [19] 0.148 µM | [20] 0.391 µM

COP(=S)(OC)Oc1c(Cl)cc(C)cc1Cl
active: [8] 0.213 µM | [13] 20 µM | [18] 5.88 µM
inactive: all other assays above

ClC1(Cl)C2(Cl)C3(Cl)C4(Cl)C(Cl)(Cl)C5(Cl)C3(Cl)C1(Cl)C5(Cl)C24Cl (centres undefined)
active: [11] 1.14 µM
inactive: all other assays above

NC(=O)O
inactive: all assays above

COc1cc(OC)nc(NC(=O)NS(=O)(=O)c2ncccc2C(=O)N(C)C)n1
inactive: all assays above

CCSC(C)CC1CC(=O)C(C(CC)=NOC/C=C/Cl)=C(O)C1 (centres undefined)
inactive: all assays above

CCOP(=S)(OCC)SCCS(=O)(=O)CC
inactive: all assays above

COc1cc(-c2ccc(N)c(OC)c2)ccc1N
active: [13] 15 µM
inactive: [1] | [2] | [3] | [4] | [5] | [6] | [7] | [8] | [9] | [10] | [11] | [12] | [13] | [14] | [15] | [16] | [17] | [18] | [19] | [20]

Oc1ccc(-c2ccccc2)cc1
active: [10] 32.5 µM | [11] 3.97 µM | [13] 6 µM | [16] 3.97 µM | [18] 20 µM
not listed: [6]
inactive: all other assays above

COP(=S)(OC)Oc1ccc(S(=O)(=O)N(C)C)cc1
inactive: all assays above

O=C(O)C(Cl)(Cl)Cl
inactive: all assays above

CN(C)N=O
inactive: all assays above

CCN1CCC2(CC1)COc1cc3c(cc12)N(C(=O)c1ccc(-c2ccc(-c4nnc(C)o4)cc2C)cc1)CC3
inactive: [2] | [18]
active: [1] 23.8 µM | [3] 12.5 µM | [4] 18.7 µM | [5] 18.7 µM | [6] 31.7 µM | [7] 18.7 µM | [8] 27.9 µM | [9] 15.3 µM | [10] 27.4 µM | [11] 34.2 µM | [12] 28.5 µM | [13] 18.7 µM | [14] 36 µM | [15] 32.5 µM | [16] 24.4 µM | [17] 33.7 µM | [19] 9.35 µM | [20] 31.1 µM

COP(=S)(OC)Oc1cc(Cl)c(Cl)cc1Cl
active: [3] 8.51 µM | [9] 20 µM | [10] 3.97 µM | [13] 29.3 µM | [15] 20 µM
inactive: all other assays above

ClCC(Cl)CCl
inactive: all assays above

COC[C@H](C)N(C(=O)CCl)c1c(C)csc1C
inactive: all assays above

ClC(Cl)=C(Cl)C(Cl)=C(Cl)Cl
active: [3] 20 µM | [4] 20 µM | [6] 3.97 µM | [13] 1.52 µM | [17] 0.0235 µM
inactive: all other assays above

CC(C)(c1ccccc1)c1ccc(O)c(C(C)(C)c2ccccc2)c1
active: [1] 22.7 µM | [2] 16.8 µM | [3] 14.3 µM | [4] 16.2 µM | [5] 29.3 µM | [6] 26.4 µM | [7] 14.7 µM | [8] 28.5 µM | [9] 25.8 µM | [10] 25.3 µM | [11] 28.2 µM | [13] 7.92 µM | [14] 29.4 µM | [15] 23.6 µM | [16] 26.8 µM | [17] 34.3 µM | [18] 16.4 µM | [19] 3.52 µM | [20] 29.4 µM

CC(=O)[O][Hg][c]1ccccc1
active: [1] 2.01 µM | [2] 0.148 µM | [3] 1.42 µM | [4] 1.06 µM | [5] 1.8 µM | [6] 3.56 µM | [7] 0.537 µM | [8] 3.6 µM | [9] 0.58 µM | [10] 0.816 µM | [11] 0.148 µM | [12] 0.394 µM | [13] 0.148 µM | [14] 2.05 µM | [15] 0.47 µM | [16] 0.148 µM | [18] 3.97 µM | [19] 0.289 µM | [20] 0.487 µM
inactive: [17]
